The campaign covered roughly 220,000 compounds. About 16,000 (7.3%) were called active. Inconclusive results (about 25%) are left out. Calls follow the shape of the dose curve; as a rule, active = well fitted inhibition curve with a large enough effect (not every such curve was filed as active); inconclusive = small, poorly fitted or top-dose-only effect, or another doubt; inactive = no such curve, though single readings can be large or run the other way. For the sample, actives were picked, then their nearest neighbours and some compounds at random.
target: Aldehyde dehydrogenase 1A1 (Homo sapiens) (UniProt P00352); test: qHTS Assay for Inhibitors of Aldehyde Dehydrogenase 1 (ALDH1A1); details: Purified ALDH1A1, NADH fluorescence, propionaldehyde substrate; series mostly up to 75.3 µM; activity, negative = inhibition: at the top concentration;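 as to activity, negative = inhibition: plate controls were no enzyme wells and a reference inhibitor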
Sequence (P00352 whole entry, looked up): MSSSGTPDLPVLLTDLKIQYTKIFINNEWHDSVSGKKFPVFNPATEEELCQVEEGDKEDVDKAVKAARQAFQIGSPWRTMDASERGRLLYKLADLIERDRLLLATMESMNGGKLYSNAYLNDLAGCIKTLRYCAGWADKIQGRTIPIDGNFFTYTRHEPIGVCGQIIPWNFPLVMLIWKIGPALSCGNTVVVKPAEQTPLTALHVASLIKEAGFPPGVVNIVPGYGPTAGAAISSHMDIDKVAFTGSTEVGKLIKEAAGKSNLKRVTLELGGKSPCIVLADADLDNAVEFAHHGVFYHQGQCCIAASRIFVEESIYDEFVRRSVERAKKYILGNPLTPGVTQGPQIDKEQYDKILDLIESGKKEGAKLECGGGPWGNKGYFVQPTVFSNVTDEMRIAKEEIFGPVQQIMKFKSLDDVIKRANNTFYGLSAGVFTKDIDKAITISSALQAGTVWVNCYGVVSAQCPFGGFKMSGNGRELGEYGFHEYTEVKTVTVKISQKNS
Potency is read from the fitted curve at half-maximal effect.

| SMILES | activity, negative = inhibition | Potency |
| --- | --- | --- |
| Cn1c(CNc2nc(-c3ccccc3)cs2)nnc1SCC(=O)c1ccccc1 | -7.61% (inactive) | – |
| Cc1ccc2nc(-c3ccncc3)cc(C(=O)Nc3ccc(OC(F)F)cc3)c2c1 | 7.41% (inactive) | – |
| CSc1cccc(NC(=S)N(Cc2ccccc2)Cc2ccccn2)c1 | -2.76% (inactive) | – |
| CC(C)NC(=S)N1CCN(S(C)(=O)=O)CC1 | -2.04% (inactive) | – |
| CC1Cc2ccccc2N1S(=O)(=O)c1c(N)n(C)c(=O)n(C)c1=O (configuration not stated) | 6.39% (inactive) | – |
| CC(=O)N/N=C/c1cc2c(cc1[N+](=O)[O-])OCO2 | -5.62% (inactive) | – |
| O=C(NN1C(=O)C2C3C=CC(O3)C2C1=O)c1ccncc1 (configuration not stated) | – | 17.8 µM (active) |
| CCCCOc1ccc(C(=O)NCc2ccco2)cc1 | 6.18% (inactive) | – |
| O=C(CN1CCN(c2ccc(Cl)cc2)CC1)N1CCCC1 | -0.83% (inactive) | – |
| Cc1cccc(NC(=S)NCCc2ccc(F)cc2)c1C | -1.95% (inactive) | – |
| CCCn1c(SCC(=O)Nc2ccc(C)c(S(=O)(=O)N3CCOCC3)c2)n[nH]c1=O | -6.54% (inactive) | – |
| COc1cc(S(=O)(=O)N2CCOCC2)ccc1NC(=O)COc1ccc(N(C)S(=O)(=O)c2ccc(C)cc2)cc1 | 11.5% (inactive) | – |
| Cc1cccc(NC(=S)NCCN(C2CCCCC2)C2CCCC2)c1 | 2.22% (inactive) | – |
| COc1cc(C2CC(=O)N3CN(Cc4ccccc4)CSC3=C2C#N)ccc1OCc1ccccc1 (configuration not stated) | – | 10 µM (active) |
| Oc1ccc(-c2onc3ccc(Cl)cc23)cc1 | – | 11.2 µM (active) |
| S=C(Nc1cccc(Cl)c1)Nc1ccc2cn[nH]c2c1 | – | 28.2 µM (active) |
| CN(C)C=NC(=O)c1cccn1-c1ncc(C(F)(F)F)cc1Cl | 4.08% (inactive) | – |
| CCOc1ccc(N2C(=O)Nc3ccccc3C2(O)C(=O)NCc2ccco2)cc1 (configuration not stated) | -5.74% (inactive) | – |
| CCCCn1nc(C(=O)Nc2ccc(S(=O)(=O)Nc3ncccn3)cc2)c2ccccc2c1=O | 1.98% (inactive) | – |
| CCSC1=C(C#N)C(=O)n2c1cc1c2CCCC1 | – | 4.47 µM (active) |
| CC(=O)CCC(=O)c1ccc2ccccc2c1 | -5.73% (inactive) | – |
| O=C(c1ccc(Cl)cc1)N1N=C(c2ccccn2)CC1(O)C(F)(F)F (configuration not stated) | 0.0342% (inactive) | – |
| Cc1cc(=O)oc2c1c(C)nn2-c1ccc(Cl)cc1 | 12.1% (inactive) | – |
| O=C(CCC(=O)NNc1nc2ccccc2c2nc(-c3ccccc3)nn12)NCCCN1CCCC1=O | 6.86% (inactive) | – |
| Cc1ccc2[nH]c3c(c2c1)CN(C(=O)CN1CCN(c2ccccc2)CC1)CC3 | – | 17.8 µM (active) |
| CC1CC(NC(=O)/C(C#N)=C/c2ccc[nH]2)CC(C)(C)C1 (configuration not stated) | 8.63% (inactive) | – |

| SMILES | activity, negative = inhibition | Potency |
| --- | --- | --- |
| CCOC(=O)N1CCN(Cc2nc(N)nc(Nc3ccc(C)cc3)n2)CC1 | -7.53% (inactive) | – |
| CC1CN/C(=C\C(=O)c2ccc(Br)cc2)C(=O)N1 (configuration not stated) | 13.4% (inactive) | – |
| COc1cc(OC)nc(N/N=C(\c2ccccc2)c2ccncc2)n1 | -13.5% (inactive) | – |
| COC(=O)CN(C(=S)Nc1ccc(Cl)cc1)C1CC(=O)N(c2ccc(OC)cc2)C1=O (configuration not stated) | 14.5% (inactive) | – |
| Cc1nnc(N/N=C/c2ccccn2)[nH]c1=O | 14.6% (inactive) | – |
| C=CCn1c(=N)n(CC(O)COc2ccc(OC)cc2)c2ccccc21 (configuration not stated) | -1.74% (inactive) | – |
| O=C(NCc1cccnc1)c1cn(-c2ccccc2)nc1-c1cccs1 | – | 3.98 µM (active) |
| O=C(Nc1ccc([N+](=O)[O-])cc1)C1(c2ccccc2)CCOCC1 | 4.59% (inactive) | – |
| OC[C@H]1O[C@@H](n2cnc3c(NC4CCCC4)ncnc32)[C@H](O)[C@H]1O | -8.77% (inactive) | – |
| COc1ccccc1C1CCN(C(=S)Nc2ccc(Br)cc2)CC1 | -10.1% (inactive) | – |
| N#Cc1ccc(CSc2nnc3ccccn23)cc1 | 11.3% (inactive) | – |
| O=C(CSc1nnc(C2CC2)n1Cc1ccccc1)Nc1cccnc1Cl | 6.58% (inactive) | – |
| Cc1cc(C)c(S(=O)(=O)N2CCOCC2)cc1C | 8.64% (inactive) | – |
| Cc1ccc(S(=O)(=O)NCC(=O)N(CC(=O)NC2CCCCC2)Cc2ccco2)cc1 | – | 17.8 µM (active) |
| CN(C)c1ccc(C(=S)N2CCN(C(=S)Nc3ccc(Cl)cc3)CC2)cc1 | 5.85% (inactive) | – |
| O=C(CSc1nnc(-c2ccco2)n1Cc1ccccc1)NC(=O)NCc1ccco1 | – | 15.8 µM (active) |
| CCC(C)NC(=O)C1c2ccccc2Oc2ccccc21 (configuration not stated) | 7.74% (inactive) | – |
| Cc1cc2oc(=O)cc(-c3ccccc3)c2c(C)c1-c1ccc(OC(F)(F)F)cc1 | -3.09% (inactive) | – |
| COc1cccc(NS(=O)(=O)c2ccc3[nH]cc(C(=O)NCCCOC(C)C)c(=O)c3c2)c1 | – | 11.2 µM (active) |
| COc1ccc2cc(-c3[nH]ncc3CNCCn3nc(C)cc3C)ccc2c1 | 13.3% (inactive) | – |
| O=C(CN1CCOCC1)Nc1c(Cl)cc(Cl)cc1Cl | 9.81% (inactive) | – |
| COc1cc(C(=S)N2CCOCC2)cc(OC)c1OC(=O)c1cc([N+](=O)[O-])c(C)c([N+](=O)[O-])c1 | -15.4% (inactive) | – |
| CCNC(=O)COC(=O)CCNC(=O)c1cccc(C)c1 | 1.01% (inactive) | – |
| Fc1ccc(CNc2nc3ccccc3n3nnnc23)cc1 | -5.38% (inactive) | – |
| O=C(Nc1ccccc1C(F)(F)F)c1cc(-c2ccc(O)cc2)on1 | -1.55% (inactive) | – |
| C[C@@H](O)c1nc2ccccc2n1N | 2.1% (inactive) | – |

| SMILES | activity, negative = inhibition | Potency |
| --- | --- | --- |
| O=S1(=O)CCN2C(=N1)SC1=C2CCN(Cc2ccccc2)C1 | 13.5% (inactive) | – |
| CC(OC(=O)CNS(=O)(=O)/C=C/c1ccccc1)C(=O)Nc1ccc(S(=O)(=O)N2CCCC2)cc1 (configuration not stated) | – | 1.26 µM (active) |
| O=C(O)/C=C/c1ccc(OCCCF)cc1 | -4.97% (inactive) | – |
| O=C(Nc1ccon1)c1sc2ccccc2c1Cl | -0.693% (inactive) | – |
| CCn1c(Cc2ccccc2)nnc1SCC(=O)Nc1ccccc1 | 3.56% (inactive) | – |
| Cc1ccc2c(c1)C(c1ccccc1)N(C(=O)c1ccc(S(=O)(=O)N3CCOCC3)cc1)CC(=O)N2 (configuration not stated) | – | 7.94 µM (active) |
| O=C(CN1CCN(C(=O)c2cccc(F)c2)CC1)Nc1ccccc1F | – | 12.6 µM (active) |
| CCOc1c(OC)cc(C2C(C#N)=C(N)Oc3n[nH]c(-c4ccncc4)c32)cc1OC (configuration not stated) | 1.31% (inactive) | – |
| O=Cc1c(Cl)cccc1Cl | – | 14.1 µM (active) |
| O=C(NCc1ccncc1)C(=O)NCc1ccco1 | -1.71% (inactive) | – |
| CC1=C(/C=C/C(C)=C/C=C/C(C)=C/C=C/C=C(C)/C=C/C=C(C)/C=C/C(=O)[C@]2(C)C[C@@H](O)CC2(C)C)C(C)(C)C[C@H](O)C1 | -2.21% (inactive) | – |
| COCC(=O)Nc1nnc(COc2ccccc2)s1 | 8.96% (inactive) | – |
| Cc1cc(NC(=O)CSc2nccn2-c2ccc([N+](=O)[O-])cc2)no1 | 14.9% (inactive) | – |
| O=c1c2ccccc2oc2nc(C3CCCCC3)n(Cc3ccco3)c(=O)c12 | -10.5% (inactive) | – |
| COc1cc(C2C(N3C(=O)c4ccccc4C3=O)C(=O)N2c2ccc(C)c(C)c2)cc(OC)c1OC (configuration not stated) | 3.1% (inactive) | – |
| C=CCC(CC=C)(C(N)=O)c1ccccc1 | 0.196% (inactive) | – |
| CC1(C)Cc2cccc(OCC(=O)Nc3nccs3)c2O1 | -3.74% (inactive) | – |
| COCCNC(=S)c1ccc(OC)cc1 | – | 20 µM (active) |
| CC(=O)Nc1ccc(NC(=S)NC(=O)c2ccc([N+](=O)[O-])c(C)c2)cc1 | 3.84% (inactive) | – |
| COC(=O)Cc1ccc(NC(=S)NCc2ccco2)cc1 | 4.15% (inactive) | – |
| O=C(Cc1c[nH]c2ccccc12)OCCOC(=O)Cc1c[nH]c2ccccc12 | – | 17.8 µM (active) |
| O=C(CCCN1C(=O)CCC1=O)Nc1ccc(Cl)c(C(F)(F)F)c1 | -6.6% (inactive) | – |
| O=[N+]([O-])c1ccc(Sc2n[nH]c(-c3ccco3)n2)nc1 | 5.62% (inactive) | – |
| Cc1ccc2nsnc2c1S(=O)(=O)N1CCCC1C(=O)O (configuration not stated) | -3.73% (inactive) | – |
| COc1ccc(/C(=N\O)c2nccc3cc(OC)c(OC)cc23)cc1OC | 14.1% (inactive) | – |
| COc1ccc(C(=O)NCC(=O)N/N=C/c2ccc([N+](=O)[O-])s2)cc1OC | -0.501% (inactive) | – |

| SMILES | activity, negative = inhibition | Potency |
| --- | --- | --- |
| O=C(CSc1nc2ccc(Nc3nc(N4CCOCC4)nc(N4CCOCC4)n3)cc2s1)NCc1ccco1 | -6.31% (inactive) | – |
| CCC1=C/C(=C\c2ccc3c(c2)OCO3)C(=O)S1 | – | 28.2 µM (active) |
| CC(C)(C)c1ccc(/C=C/C(=O)NC2CCS(=O)(=O)C2)cc1 (configuration not stated) | -11.6% (inactive) | – |
| O=C(COc1ccc(Cl)cc1)NCc1nnc(SCC(=O)NCC2CCCO2)o1 (configuration not stated) | 11.9% (inactive) | – |
| Cc1cccc(N2C(=O)C3C(c4ccccc4)OC4(C(=O)c5ccccc5C4=O)C3C2=O)c1 (configuration not stated) | -1.19% (inactive) | – |
| CCOc1cc(CNn2c(C)nnc2SCC(=O)NC(C)(C)C)ccc1OCC(=O)NC(C)(C)C | 8.98% (inactive) | – |
| O=C(CSc1nc2ccccc2[nH]1)N/N=C/C=C\c1ccccc1[N+](=O)[O-] | – | 5.01 µM (active) |
| COC(=O)CC1c2ccccc2C(Cc2ccc(OC)cc2)=C(C)N1C(=O)OC (configuration not stated) | -1.14% [at 13.5 µM] (inactive) | – |
| O=C(NCc1ccccc1)C1=C[C@H](C2CC2)C[C@H](OCc2ccc(CO)cc2)O1 | -12.3% (inactive) | – |
| CC(=O)Nc1cccc([N+](=O)[O-])c1 | 2.07% (inactive) | – |
| C=CCNC(=O)CSc1nc2sc(C)c(C)c2c(=O)[nH]1 | -3.38% (inactive) | – |
| O=C(CN1CCN(c2ccc(O)cc2)CC1)NC1CCCc2ccccc21 (configuration not stated) | – | 11.2 µM (active) |
| CC(CCO)Nc1nc2c([nH]1)c(=O)n(C)c(=O)n2C (configuration not stated) | 8.27% (inactive) | – |
| CN(C)CCOc1ccc(Cl)cc1C(C)(C)C | -3.7% (inactive) | – |
| NS(=O)(=O)c1ccc(NC(=O)COC(=O)c2ccc(Cl)nc2)cc1 | 13.1% (inactive) | – |
| COc1ccc(C2OC(=O)CC2C(=O)NC(C)C)cc1 (configuration not stated) | – | 15.8 µM (active) |
| NC(=O)C1CCN(C2OC(=O)c3ccccc32)CC1 (configuration not stated) | -5.84% (inactive) | – |
| Cc1ccnc(N2C(=O)c3ccccc3C2Nc2ccc3c(c2)OCCO3)c1 (configuration not stated) | -5.58% (inactive) | – |
| COc1ccc(NC(=O)COc2ccc(C(=O)OCC(=O)N(C)C3CCS(=O)(=O)C3)cc2OC)cc1 (configuration not stated) | -5.23% (inactive) | – |
| COc1ccc(N(CC(=O)NC2CCCC2)C(=O)CS(=O)CC(=O)Nc2ccc3c(c2)OCO3)cc1 (configuration not stated) | 16.1% (inactive) | – |
| CC(=O)c1cccc(NC(=O)[C@@H](NC(N)=O)C(C)C)c1 | 2.32% (inactive) | – |
| O=C(CCCN1C(=O)C2C3C=CC(C3)C2C1=O)N1CCN(c2ccccc2)CC1 (configuration not stated) | – | 12.6 µM (active) |
| CC1(C)OC(=O)C(=CNC(CO)C(=O)O)C(=O)O1 (configuration not stated) | 6.92% (inactive) | – |
| COc1ccc(N2CCN(C(=O)CNC(=O)c3ccc(C(C)(C)C)cc3)CC2)cc1 | – | inactive |
